Measurements taken from PubChem BioAssay (NCI).
Compounds without any hit were thinned out: in the full panel of roughly 79,000, 15% have a hit. Unmarked numbers belong to inactive results. Activity calls are given as the source filed them. Rule as the data show it: active = growth inhibition above about 70%; inactive = the rest.

Experiments:
[1] = NCI Yeast Anticancer Drug Screen. Data for the rad50 strain (AID 155);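 also: 0% = growth of vehicle-only cultures of the same strain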; settings: S. cerevisiae rad50 strain growth inhibition; at 50.0 µM; active compounds read high
Method in brief: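 Inhibition values express reduced yeast growth in compound-treated cultures relative to vehicle-treated controls.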

[2] = NCI Yeast Anticancer Drug Screen. Data for the mec2-1 strain (AID 157); settings: S. cerevisiae mec2-1 strain, at 50.0 µM, active compounds read high
Method in brief: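 Vehicle-treated cultures served as reference for growth inhibition of compound-exposed mec2-1 yeast.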

[3] = NCI Yeast Anticancer Drug Screen. Data for the sgs1 mgt1 strain (AID 161);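 also: 0% = growth of cultures given vehicle only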; settings: S. cerevisiae sgs1 mgt1 strain, at 50.0 µM, active compounds read high
Method in brief: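 Inhibition of yeast growth, normalised to vehicle-treated controls, is reported for a strain bearing genetic alterations in DNA damage repair.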

[4] = NCI Yeast Anticancer Drug Screen. Data for the cln2 rad14 strain (AID 165);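 also: 0% = growth equal to vehicle treated cultures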; settings: S. cerevisiae cln2 rad14 strain, at 50.0 µM, active compounds read high
Method in brief: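 Each compound was tested on cln2 rad14 yeast. Inhibition of growth was calculated against vehicle-exposed controls.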

[5] = NCI Yeast Anticancer Drug Screen. Data for the bub3 strain (AID 167); settings: S. cerevisiae bub3 mutant strain, at 50.0 µM, active compounds read high
Method in brief: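 Steps: expose the mutant yeast strain to compound; grow alongside vehicle-treated cultures; measure growth; express inhibition against the vehicle cultures.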

[6] = NCI Yeast Anticancer Drug Screen. Data for the mlh1 rad18 strain (AID 175); settings: S. cerevisiae mlh1 rad18 strain growth inhibition; at 50.0 µM; active compounds read high
Method in brief: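 Vehicle-treated cultures served as the reference for growth inhibition in a yeast strain carrying DNA damage repair alterations exposed to each compound.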

Structure (SMILES) | growth inhibition [1] | growth inhibition [2] | growth inhibition [3] | growth inhibition [4] | growth inhibition [5] | growth inhibition [6]
OCC(O)CS (stereo unspecified) | -15.2% | 0.1% | -4.8% | 36.1% | -4.5% | -15.5%
Cc1ccc(S(=O)(=O)NN=C2C(C)CC(C(C)(C)C)CC2C)cc1 (stereo unspecified) | -24.8% | 26% | -41.9% | 8.9% | 44.6% | -6%
NCC(=O)NCCC(=O)O | 3.15% | -6.7% | 1.75% | 4.6% | -24.6% | -4.6%
O=c1c(O)c(-c2ccc(O)cc2O)oc2cc(O)cc(O)c12 | -8.35% | -29.2% | -3.55% | 3.5% | -19.4% | -26.8%
COc1ccc(C2(C)OCCC(C)O2)cc1 (stereo unspecified) | -0.25% | -18.1% | 0.1% | -24.1% | -5.2% | 10.6%
CC(C)Oc1c(O)c2c3c(oc(=O)n3C=CC2c2ccccc2)c1OC(C)C (stereo unspecified) | 86.8% (active) | 86.9% (active) | 88.2% (active) | 86.6% (active) | 85.5% (active) | 82.3% (active)
COc1cc2ccc3c4cc(OC)c(OCc5ccccc5)cc4cnc3c2cc1OC | 40.5% | 0.45% | 4.9% | 18.9% | 27.4% | 23%
CC(C)(C)c1ccc(O)c(Cl)c1 | -15.8% | -7.65% | -5.9% | -7.85% | -11.1% | 10.2%
NC(=S)NNC(=O)c1ccncc1 | 13.3% | -3.1% | 1.8% | 10.4% | 3.75% | 7.05%
CCOC(=O)C1CC=CCC1C(=O)OCC (stereo unspecified) | -5.25% | -7.5% | 0.5% | 2.55% | 1.3% | -19.5%
CC(=O)Oc1ccc(C2CC(=O)N(CCN(C)C)C2=O)cc1 (stereo unspecified) | 0.2% | 30.2% | -0.5% | -6.35% | 14.2% | -2.1%
O=S(=O)(Cl)c1ccc(I)cc1 | -5.2% | -21.2% | -12.3% | 22.4% | -2.2% | -20.6%
CC(=O)c1nc2ccccc2n1CC(=O)c1ccc([N+](=O)[O-])cc1 | -0.65% | 8.7% | 6.2% | -8% | 3.45% | -8.1%
CC(=O)NC(Cc1c[nH]c2ccccc12)C(=O)O (stereo unspecified) | -21.4% | -37.8% | -30.6% | -23.4% | -35.8% | -5.65%
O=C(Nc1nncs1)c1ccncc1 | -14.8% | -5.75% | -13.2% | 7.1% | -28.8% | -46.1%
O=C(O)C1CCc2ccccc2C1 (stereo unspecified) | 15.4% | 4.05% | 9.85% | -0.45% | -2.4% | 2.95%
COc1cc(C(=O)NN(C)C)cc(OC)c1OC | 13.5% | 0.65% | -9.95% | 10.8% | -7.95% | -18.5%
CC(=O)Oc1ccccc1C(=O)OC(=O)c1ccccc1OC(C)=O | 5.3% | -10.2% | -1.7% | -9.85% | 0% | 6.75%
CCCNC(=O)Nc1ccc(OC)cc1Cl | -12.1% | -9.45% | -1.65% | -59.3% | -6.3% | -15.6%
CNc1ccc(OC)cc1S(=O)(=O)c1ccccc1[N+](=O)[O-] | 2.25% | -35.4% | 35.6% | 18.7% | 4.75% | -22.2%
CCOC1OC(C2COC(=O)O2)C(O)C1O (stereo unspecified) | 15.8% | 10.6% | -3.85% | -71.2% | 7.4% | -3%

Structure (SMILES) | growth inhibition [1] | growth inhibition [2] | growth inhibition [3] | growth inhibition [4] | growth inhibition [5] | growth inhibition [6]
O=C(Nc1cc(C(F)(F)F)ccc1Cl)c1ccc(Cl)cc1Cl | 8.2% | 11.2% | 1.7% | -0.75% | 9.9% | 13.7%
NC(=O)NC12CC3CC(CC(F)(C3)C1)C2 | -19.6% | -29.1% | -29.7% | -0.95% | -47.5% | -9.85%
Cc1cc(CN(C)C)cc(C(C)C)c1O | 1.85% | -0.9% | -12% | 34.1% | 12.8% | -3.95%
O=C(O)c1cc(O)c(O)c(Cl)c1 | 10.3% | 6.15% | 4.1% | -9% | 6.6% | 5.05%
CSc1nnc(CF)c(=O)[nH]1 | -1.4% | -1.35% | -12.3% | -4.2% | -7.05% | -14.4%
O=C(COc1ccc(Cl)cc1Cl)Nc1ccc2ccccc2c1S(=O)(=O)O | 6.45% | 2.2% | 12.5% | -5.95% | 8.4% | 3.6%
COc1ccc2[nH]c(=O)c(CO)c(CO)c2c1 | 0.45% | -12.2% | -1% | -26.1% | 0.55% | 4.35%
C(=C\c1ccc2ccccc2c1)/c1ccc2ccccc2c1 | 6.75% | 25.6% | 16.6% | 63.5% | 6.85% | 31.4%
N=c1sc(N2CCOCC2)nn1CC(=O)c1ccccc1 | 3.25% | -20.9% | -18.2% | 4.35% | -17.1% | 15.1%
O=C(c1ccccc1)C12CCC3CC(CC(C3)C1)C2 | -18.1% | 8.25% | 11.5% | 6.05% | 16.4% | 9.65%
CCS(=O)CCC(N)C(=O)O (stereo unspecified) | -9.7% | -20.1% | 1.65% | -19.6% | 5.7% | -3.6%
CC(C)=CCCC(C)C1CCC2C3CC=C4CC(O)CCC4(C)C3CCC12C (stereo unspecified) | 34.5% | 45% | 48.2% | 34.4% | 12.9% | 72.3% (active)
Oc1cc2c(cc1O)C1c3ccc(O)c(O)c3OCC1(O)C2 (stereo unspecified) | 21.9% | 13% | 22.7% | -1% | 9.4% | 22.4%
COC(=O)c1ccccc1NC(=O)C(=O)NNC(=O)c1ccncc1 | 10.3% | -3% | -4.4% | 7.55% | -0.8% | 22.1%
Cc1cc2c(cc1C)[n+](=O)c(C(=O)/C=C/c1ccc3c(c1)OCO3)c(C)n2[O-] | 5.85% | 13.4% | 10.1% | 28.8% | 1.35% | 0.15%
c1ccc(C2N3CCCCC3[C@@H]3c4[nH]c5ccccc5c4CCN23)nc1 (stereo partly specified) | -26.8% | -36.5% | -6.5% | 13.3% | -25.9% | -4.1%
Nc1ccc2cc3ccccc3cc2c1 | 12.6% | -20.6% | 1.95% | -18% | 7.35% | 25%
CC1=CCCC(C)(C)C1/C=C/C(C)=N/NC(=O)Nc1ccccc1 (stereo unspecified) | 32.2% | -6.2% | 0.25% | -8.85% | 8.85% | 16.4%
O=C(CCCCl)CCCCl | 12.2% | -10.9% | 21.6% | 12.6% | -3.6% | 19.1%
O=C(NN1C(=O)c2cccc3cccc(c23)C1=O)NN1C(=O)c2cccc3cccc(c23)C1=O | 98.2% (active) | 99.4% (active) | 98.2% (active) | 99.5% (active) | 99.2% (active) | 99% (active)
